# Test results: PubChem BioAssay (NCI)
# Compounds without any hit were thinned out: in the full panel of roughly 83,000, 20% have a hit.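 Interpretation: 100, growth as untreated; towards 0, rising growth inhibition; 0, no net growth; 0 to -100, cell death. Compounds scoring below 10 were considered active.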 Calls of active or inactive are those of the source.
# Key:
# Experiment in all cases: NCI-60 one-dose screen, 48 h (100 = growth as untreated, 0 = no growth, -100 = all killed)
# Conditions in all cases: 10 µM unless noted
# T-47D breast = system: T-47D breast
# BT-549 breast = system: BT-549 breast
# SW-620 colon = system: SW-620 colon
# MCF7 breast = system: MCF7 breast
# HCT-116 colon = system: HCT-116 colon
# HCC-2998 colon = system: HCC-2998 colon
# KM12 colon = system: KM12 colon
SMILES,growth (T-47D breast),growth (BT-549 breast),growth (SW-620 colon),growth (MCF7 breast),growth (HCT-116 colon),growth (HCC-2998 colon),growth (KM12 colon)
COc1ccc(-c2cc(-c3cccnc3)nc3sc4c(N)c(C(C)=O)c(-c5ccccc5)nc4c23)cc1OC,59.4% (inactive),34.9% (inactive),109% (inactive),65.3% (inactive),67.6% (inactive),80.1% (inactive),
COC(=O)[C@@]1(C)CC[C@]2(C)CC[C@]3(C)C4=CC=C5C(=CC(=O)C(O)=C5C)[C@]4(C)[C@@H](O)C[C@@]3(C)[C@@H]2C1,-13.7% (active),35.5% (inactive),-10.4% (active),17.6% (inactive),0.149% (active),37.7% (inactive),
CCOC(=O)/C=C1\S/C(=N\Nc2cc(=O)[nH]c3ccc(Br)cc23)N(c2ccccc2)C1=O,7.62% (active),75.1% (inactive),27.8% (inactive),22.2% (inactive),27.1% (inactive),110% (inactive),88.5% (inactive)
COc1cc(Cc2cc(OC)c(O)c(OC)c2)cc(OC)c1O,109% (inactive),87.8% (inactive),41.4% (inactive),68.1% (inactive),85.6% (inactive),73.5% (inactive),
O=C1OCC2=C1C(c1ccccc1)c1cc3c(cc1N2CCO)OCCO3 (stereo not drawn),50.5% (inactive),14.1% (inactive),21.1% (inactive),8.47% (active),6.08% (active),0.753% (active),9.35% (active)
COc1cc2ncnc(Nc3ccc(F)c(Cl)c3)c2cc1OCC(=O)N1CCOCC1,53.5% (inactive),98.5% (inactive),102% (inactive),83.9% (inactive),84% (inactive),94.3% (inactive),94.4% (inactive)
O=CCCCOCc1ccccc1,102% (inactive),103% (inactive),100% (inactive),91.7% (inactive),105% (inactive),94.2% (inactive),102% (inactive)
Cc1cc2oc(/C=C/c3ccccc3)cc(=O)c2c(C)c1Cl,87% (inactive),101% (inactive),100% (inactive),98% (inactive),105% (inactive),106% (inactive),109% (inactive)
CNC(=O)Nc1ccc(-c2ccc3ncnc(Nc4cccc(Cl)c4)c3c2)cc1,-4.13% (active),50.9% (inactive),93.9% (inactive),22.6% (inactive),65.9% (inactive),74% (inactive),61.3% (inactive)
O=C(c1ccc(Br)cc1)C(Br)C(c1ccc(Cl)cc1)C(c1ccccc1)[N+](=O)[O-] (stereo not drawn),76.9% (inactive),105% (inactive),96.4% (inactive),84.5% (inactive),76.2% (inactive),125% (inactive),92.7% (inactive)
COc1ccc(/C=C2\CN(C(=O)C(Cl)Cl)C/C(=C\c3ccc(OC)c(OC)c3)C2=O)cc1OC,0.33% (active),-41% (active),-41.4% (active),0.517% (active),-83.6% (active),-95.5% (active),-49.7% (active)
CCCn1c(=S)sc2c(NNC(C)=O)nc(C)nc21,78.9% (inactive),110% (inactive),101% (inactive),95.9% (inactive),95.3% (inactive),94.8% (inactive),97% (inactive)
CCOC(=O)c1c(C)nc2ccccc2c1/C=C/c1ccc(F)cc1,23.4% (inactive),73.6% (inactive),85.5% (inactive),23.3% (inactive),56.2% (inactive),81.1% (inactive),72.5% (inactive)
CC/C(=C(\c1ccc(Cl)cc1)c1ccc(OCCN2CCCCC2)cc1)c1ccc(O)cc1,4.66% (active),58.3% (inactive),-35.7% (active),3.41% (active),-56.5% (active),37.5% (inactive),17.5% (inactive)
Cc1c(C(C)(C)O)cn2ncnc(Oc3ccc(NC(=O)Nc4ccc(Cl)c(C(F)(F)F)c4)c(F)c3)c12,40.6% (inactive),72.4% (inactive),85% (inactive),32.4% (inactive),38.7% (inactive),125% (inactive),
O=C(O)CCCCCCCCCCN1C(=O)/C(=C2/C(=O)N(CC(=O)O)c3ccc(Br)cc32)SC1=S,77.9% (inactive),105% (inactive),106% (inactive),82.9% (inactive),87.2% (inactive),115% (inactive),40.2% (inactive)
COc1ccc(C(O)c2cc3c(N)c(C(=O)Nc4cccc5ccccc45)sc3nc2C)cc1 (stereo not drawn),44.2% (inactive),8.08% (active),18.8% (inactive),11.3% (inactive),6.27% (active),-38.8% (active),-6.56% (active)
O=C(N/N=C/c1ccc(Cl)cc1)c1ccc(NC(=O)c2ccccn2)cc1,52.1% (inactive),62.7% (inactive),71.5% (inactive),52.3% (inactive),5.15% (active),72.3% (inactive),73.2% (inactive)
CCCCCc1ccc(S(=O)(=O)Nc2ccc3nc(N)oc3c2)cc1,36.1% (inactive),61.9% (inactive),76.8% (inactive),31.8% (inactive),43% (inactive),98.5% (inactive),64.1% (inactive)

SMILES,growth (T-47D breast),growth (BT-549 breast),growth (SW-620 colon),growth (MCF7 breast),growth (HCT-116 colon),growth (HCC-2998 colon),growth (KM12 colon)
COc1cc2ncnc(Nc3ccc(S(=O)(=O)Nc4nccs4)cc3)c2cc1OCCCN1CCCC1,105% (inactive),105% (inactive),103% (inactive),99.6% (inactive),97.3% (inactive),112% (inactive),121% (inactive)
O=S(=O)(NCCNc1nccc(-c2c(-c3ccc(F)c(O)c3)nc3sccn23)n1)c1ccc(Cl)cc1,2.76% (active),29.9% (inactive),52.3% (inactive),13.5% (inactive),16.7% (inactive),59.6% (inactive),
CNCC[C@H](Oc1cccc2ccccc12)c1cccs1,99.9% (inactive),94.2% (inactive),106% (inactive),78.1% (inactive),68.8% (inactive),79% (inactive),109% (inactive)
CCOC(=O)NCCCC(=O)NCCc1ccccc1,100% (inactive),110% (inactive),111% (inactive),97.8% (inactive),97.6% (inactive),99.1% (inactive),96.6% (inactive)
CN1C(=O)/C(=C/c2ccc(C(=O)Nc3ncc(Cc4cccc(C(F)(F)F)c4)s3)cc2)SC1=S,30% (inactive),47.3% (inactive),38.2% (inactive),30.4% (inactive),43.7% (inactive),49.6% (inactive),28% (inactive)
O=C(NNc1nc2cc(F)ccc2n2c(CN3CCOCC3)ccc12)c1ccccc1,11.8% (inactive),25.7% (inactive),-1.14% (active),-6.31% (active),0.232% (active),32.8% (inactive),12.2% (inactive)
Cc1oc(-c2ccc(Cl)cc2)nc1C1=NN(C(=O)c2ccncc2)C(c2ccccc2)C1 (stereo not drawn),97% (inactive),89.7% (inactive),95.2% (inactive),94% (inactive),93.8% (inactive),102% (inactive),90.6% (inactive)
COC(=O)Cn1c2c(c3c(OC)cccc31)C(=O)c1ccccc1-2,89.7% (inactive),103% (inactive),96.9% (inactive),85.9% (inactive),89.1% (inactive),89.8% (inactive),107% (inactive)
O=C(Cn1nc(-c2cccc3ccccc23)ccc1=O)NCc1cccc(Cl)c1,9.17% [50 µM] (active),44.3% [50 µM] (inactive),55% [50 µM] (inactive),20.1% [50 µM] (inactive),33.5% [50 µM] (inactive),54.6% [50 µM] (inactive),41.7% [50 µM] (inactive)
CCOc1ncc([N+](=O)[O-])c(OCC)n1,106% (inactive),105% (inactive),111% (inactive),93.8% (inactive),105% (inactive),99.4% (inactive),117% (inactive)
COC(=O)c1nc(-c2ccccc2)oc1S(=O)(=O)N1CCCC(C)C1 (stereo not drawn),69.2% (inactive),75% (inactive),35.4% (inactive),47.3% (inactive),63.9% (inactive),104% (inactive),97.7% (inactive)
Fc1cc2[nH]ncc2c2c3c(c(-c4cn[nH]c4C(F)(F)F)nc12)CCCC3,-16.2% (active),-64.2% (active),4.23% (active),2.27% (active),1.05% (active),-14.2% (active),9.4% (active)
O=CN1N=C(c2cccc(Nc3ccnc4cc(Cl)ccc34)c2)CC1c1ccc(Cl)cc1 (stereo not drawn),43.3% (inactive),8.58% (active),23.4% (inactive),14.6% (inactive),1% (active),44.3% (inactive),28.1% (inactive)
COc1cc(/C=C/C(=O)c2cc(OC)c(OC)c(OC)c2)ccc1Oc1nc2c(c(=O)n(C)c(=O)n2C)n1C,-16.1% (active),-57.7% (active),-40% (active),0.476% (active),-80.6% (active),-85.9% (active),-62.1% (active)
CCN(CC)CCOc1ccc2ccc(=O)oc2c1,97.5% (inactive),102% (inactive),101% (inactive),97.6% (inactive),100% (inactive),90.5% (inactive),103% (inactive)
COc1ccc(CNc2ccc3nc(NC(=O)CN4CCCCCC4)sc3c2)cc1,42.8% (inactive),86.1% (inactive),86.7% (inactive),69.1% (inactive),68.6% (inactive),109% (inactive),
COc1ccc2c(c1)oc1c(C)c3c(c(C)c12)C(=O)N(CCOS(C)(=O)=O)C3=O,103% (inactive),90% (inactive),94.2% (inactive),73.7% (inactive),94.1% (inactive),100% (inactive),107% (inactive)
O=C(O)c1cn(C2CC2)c2cc(N3CCN(C(=O)N4CCOCC4)CC3)c(F)cc2c1=O,110% (inactive),95.7% (inactive),112% (inactive),103% (inactive),110% (inactive),107% (inactive),104% (inactive)
